For 37 compounds, inhibition results are on record in PubChem BioAssay AID623870 (Broad Institute, 2012).

Hit rate of the full screen: of about 390,000 compounds, about 2,600 (0.67%) were called active.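 The calls were made as follows: active = mean inhibition of replicates at least 50% and at least half of replicates each reaching 50%; inconclusive = half or more replicates reach 50% but mean below 50%; inactive = the rest.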 Shown is part of a subset that was picked to be rich in actives.

For orientation: inhibition means the relative decrease from the control value, in per cent.

This assay concerns the target Transforming acidic coiled-coil-containing protein 3 (Homo sapiens) (UniProt Q9Y6A5). The experiment in a line: disruptors of ARNT/TACC3 protein interaction, primary screen, biochemical, AlphaScreen, single concentration (AID 623870).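 Also: 0% = complete ARNT plus TACC3 wells and 100% = ARNT alone without TACC3.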 As to conditions: AlphaScreen His-ARNT PAS-B/GST-TACC3 binding, luminescence; at 9.99 µM; hits give high values; TACC3 fragment carries E629A point mutation.
Take `C[C@@H]1CN([C@@H](C)CO)C(=O)c2cc(NC(=O)Cc3ccccc3)ccc2O[C@@H](C)CCCCO[C@H]1CN(C)C(=O)Cc1ccccc1`: the inhibition was -2.35% (inactive).
Under `C[C@H]1CN([C@@H](C)CO)C(=O)c2c(c3ccccc3n2C)-c2ccccc2CO[C@H]1CN(C)S(=O)(=O)c1ccc(C#N)cc1` stands 11.3% (inactive); under `Cc1ccccc1OCCC(=O)Nc1c(C)n(C)n(-c2ccccc2)c1=O`, 5.66% (inactive); under `C[C@@H]1CN([C@@H](C)CO)C(=O)c2cc(NS(=O)(=O)c3cccs3)ccc2O[C@H]1CN(C)CC1CCCCC1`, 54.3% (active).
As to `CN(c1ccccc1)S(=O)(=O)c1ccc(C(=O)N2CCN(c3ccccc3Cl)CC2)cc1`, the inhibition was -20.3% (inactive).
As for `C[C@@H]1CN([C@@H](C)CO)C(=O)c2cc(-c3cncnc3)cnc2O[C@@H]1CN(C)C(=O)c1ccccc1F`, the inhibition was -2.75% (inactive).
Turning to `O=C(NC[C@@H]1[C@@H](c2ccccc2)[C@H](CO)N1C(=O)Cc1cccnc1)C1CC1`, the inhibition is -0.188% (inactive).
Under `CC(C)CC#Cc1cnc2c(c1)C(=O)N([C@H](C)CO)C[C@H](C)[C@H](CN(C)C(=O)Nc1ccccc1F)O2` stands -1.64% (inactive).
Under `CC[C@H](C)[C@@H](C(=O)N1CCNCC1)n1cc([C@@H](N)Cc2ccc(O)cc2)nn1` stands -3.75% (inactive); under `CCOc1cccc(/C=N/N2C(=O)CSC2=S)c1O`, 59.8% (active).
Under `O=C(C[C@H]1C[C@@H]2c3cc(NC(=O)C4CCOCC4)ccc3O[C@@H]2[C@H](CO)O1)NCC1CC1` stands -7.92% (inactive); under `CO[C@H]1CN(C)C(=O)c2cc(NC(=O)C3CCOCC3)ccc2OC[C@@H](C)N(Cc2cccnc2)C[C@@H]1C`, -4.49% (inactive); under `CCNC(=O)C[C@@H]1CC[C@H](NC(=O)NC2CCCCC2)[C@H](CO)O1`, 14.7% (inactive).
Consider `COc1cccc(NC(=O)C[C@H]2CC[C@@H]3[C@H](COc4ccc(NC(C)=O)cc4C(=O)N3C)O2)c1`, for which the inhibition was 13% (inactive).
Under `O=C(OCC(=O)c1cccs1)c1ccc([N+](=O)[O-])o1` stands -2.19% (inactive); under `CC[C@]1(O)C[C@@H]2CN(CCc3c([nH]c4ccccc34)[C@@](C(=O)OC)(c3cc4c(cc3OC)N(C)[C@H]3[C@@](O)(C(=O)OC)[C@H](OC(C)=O)[C@]5(CC)C=CCN6CC[C@]43[C@@H]65)C2)C1`, 16% (inactive).
Under `Oc1cccc(/C=N/Nc2ccc(Cl)nn2)c1O` stands 53.7% (active); under `C[C@H](CO)N1C[C@H](C)[C@@H](CN(C)Cc2ccncc2)Oc2ncc(C#CC3CC3)cc2C1=O`, -1.14% (inactive); under `Cc1ccccc1CSc1nnc(-c2cccnc2)n1N`, -2.01% (inactive).
Under `CCNC(=O)C[C@H]1CC[C@@H](NC(=O)C2CCOCC2)[C@@H](CO)O1` stands -5.26% (inactive).
On to `CN(C)c1ccc2c(c1)[C@H]1C[C@H](CC(=O)O)O[C@H](CO)[C@H]1O2`, for which the inhibition is 22.1% (inactive).
Under `C[C@@H]1CN([C@H](C)CO)C(=O)c2cc(C#CC3(O)CCCC3)cnc2O[C@H]1CN(C)Cc1ccncc1` stands -3.19% (inactive); under `CC(C)NC(=O)N[C@H]1CC[C@H](CC(=O)NCCCN(C)C)O[C@H]1CO`, -5.48% (inactive).
Under `COc1ccccc1C(=O)Oc1ccc(N2C(=O)CCC2=O)cc1` stands -4.25% (inactive); under `CCN(C[C@H]1[C@H](c2ccc(-c3ccccc3)cc2)[C@H](CO)N1CC1CC1)C(C)=O`, 2.62% (inactive).
Under `CCC(=O)N[C@H]1CC[C@H](CCn2cc(-c3cccc(OC)c3)nn2)O[C@H]1CO` stands -6.96% (inactive).
With `O=C(NCCCn1ccnc1)C(=O)NCC1OCCN1S(=O)(=O)c1cc(F)ccc1F` (configuration not stated), the inhibition is 60.2% (active).
Under `Nc1nonc1-n1nnc(C(=O)N/N=C/c2cc(Br)ccc2O)c1CSC1=NCCS1` stands 17.4% (inactive).
Under `CC(C)NC(=O)N(C)C[C@H]1Oc2cc(C#Cc3ccccn3)ccc2S(=O)(=O)N([C@H](C)CO)C[C@@H]1C` stands -1.38% (inactive); under `C[C@@H]1CN([C@H](C)CO)C(=O)c2cc(NS(=O)(=O)c3ccccc3)ccc2O[C@H]1CN(C)S(=O)(=O)c1cccs1`, 0.265% (inactive).
Under `CC(=O)/C(=N\Nc1ccc(Cl)cc1Cl)Sc1cccc2cccnc12` stands 61.1% (active).
On to `CSc1cccc(NC(=S)N(C(C)C)C(C)c2ccccn2)c1` (configuration not stated), for which the inhibition was 19% (inactive).
With `Cc1ccc(OS(=O)Nc2cccc3nccnc23)cc1` (configuration not stated), the inhibition was 69.3% (active).
Under `C[C@H]1CN([C@@H](C)CO)C(=O)Cc2cc(NC(=O)CCC(F)(F)F)ccc2O[C@H]1CN(C)C(=O)NC1CCCCC1` stands -6.06% (inactive).
Under `CCC(=O)N(C)C[C@H]1Oc2ncc(C#CC(C)C)cc2C(=O)N([C@@H](C)CO)C[C@H]1C` stands -8.34% (inactive); under `CCCNC(=O)N(C)C[C@@H]1Oc2ncc(C#CCc3ccccc3)cc2C(=O)N([C@@H](C)CO)C[C@H]1C`, -5.08% (inactive); under `Cc1ccc(C(=O)Nc2ccc(C)c(S(=O)(=O)N(C)C)c2)s1`, -4.57% (inactive).
